High-throughput results: PubChem BioAssay, Buhrlage Lab, Dana-Farber Cancer Institute and Novartis Institutes for BioMedical Research (Cambridge, Mass)
Hits are enriched below; roughly 11% of the tested compounds scored in any of these assays.
USP28 block: blocks human USP28 ubiquitin-rhodamine cleavage; Q96RU2; purified USP28, Ub-rhodamine cleavage fluorescence, 30 min; inhibition, % at 25 µM; 47,000 compounds, 3% hits; AID 1645857
USP17 inh: blocks human USP17 ubiquitin-rhodamine cleavage; AID 1645855; 47,000 compounds, 6.5% hits; A8MUK1; purified USP17, Ub-rhodamine cleavage fluorescence, 3 h; inhibition, % at 50 µM
USP30 block: blocks human USP30 ubiquitin-rhodamine cleavage; AID 1645860; 47,000 compounds, 5.3% hits; purified USP30, Ub-rhodamine cleavage fluorescence; Q70CQ3; inhibition, % at 25 µM
Target sequence (Q70CQ3 whole entry, looked up): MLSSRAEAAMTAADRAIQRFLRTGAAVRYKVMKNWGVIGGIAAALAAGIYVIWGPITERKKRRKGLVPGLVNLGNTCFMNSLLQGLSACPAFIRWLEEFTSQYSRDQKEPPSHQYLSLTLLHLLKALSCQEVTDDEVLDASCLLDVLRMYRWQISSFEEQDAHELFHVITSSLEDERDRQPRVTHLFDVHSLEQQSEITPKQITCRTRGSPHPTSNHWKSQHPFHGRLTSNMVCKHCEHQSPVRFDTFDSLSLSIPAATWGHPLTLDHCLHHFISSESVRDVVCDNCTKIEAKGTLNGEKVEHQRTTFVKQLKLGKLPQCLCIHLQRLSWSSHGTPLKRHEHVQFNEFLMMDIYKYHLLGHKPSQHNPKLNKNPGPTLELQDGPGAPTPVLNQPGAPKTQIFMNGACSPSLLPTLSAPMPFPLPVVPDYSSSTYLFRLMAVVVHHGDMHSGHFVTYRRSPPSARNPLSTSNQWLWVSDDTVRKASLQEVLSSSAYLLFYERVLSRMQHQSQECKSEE
Numbers without * were called inactive; nt = no result given. No stated cut-off is given here; in the data, active means inhibition above about 30%; inactive means the rest.

SMILES	USP28 block	USP17 inh	USP30 block
O=C1c2ccc3c(c2N(S(=O)(=O)c2ccc(O)cc2)C[C@@H]2C[C@]12c1ccccc1)OCO3	10.2	8.1	7.9
CCN(CC)S(=O)(=O)c1ccc(O)c(NC(=O)COc2ccccc2F)c1	-17.1	33.4*	29.9
CCc1nnsc1C(=O)N1CCCC1c1cc(NC)nc(C)n1 (configuration not stated)	-14.4	-11.1	-8.4
CCOc1cccc(CNc2nc3ccncc3n(Cc3ccccc3)c2=O)c1	-15.2	28.5	35.8*
CNC(=O)C1CN(C(=O)Cn2c(C(F)(F)F)nc3ccccc32)CCN1 (configuration not stated)	4.0	1.9	25.8
CCn1c(Cn2cccn2)nc2cc(NC(=O)c3ccc(F)cc3)ccc21	53.3*	-5.2	0.2
O=C(C1CCCN(S(=O)(=O)c2cccnc2)C1)N1CCN(Cc2ccccc2)CC1 (configuration not stated)	-10.6	-5.3	-6.7
O=c1c(NCCCN2CCCC2)nc2ccncc2n1Cc1ccccc1	-5.9	58.1*	-0.1
CCC1=C(c2ccc(C)cc2)S(=O)(=O)NC1=NCC(=O)NCc1ccccc1F	13.0	60.3*	27.2
COc1ccc(Nc2nc(NCCc3ccccc3)nc3c2cnn3C)cc1	-6.8	14.1	-1.1
COc1ccc(-c2c(C(=O)O)sc3c2NC(=O)CC3c2cc(F)ccc2F)cc1 (configuration not stated)	14.4	5.2	35.0*
CCc1ccc(C(=O)N2CCc3[nH]nc(C(=O)N4CCOCC4)c3C2)cc1	-8.8	-14.6	-7.7
Cc1ccc(NC(=O)c2sc3ncn(CC(=O)N4CCN(c5ccccn5)CC4)c(=O)c3c2C)c(Br)c1	-11.4	58.8*	-62.6
CNC(=O)[C@@]12O[C@H]3COC(C)(C)O[C@H]3[C@@H]1OC(C)(C)O2	-6.8	0.2	3.3
CC1CCCCN1c1ncnc2c1sc1nc(-c3ccccc3)c3c(c12)CCC3 (configuration not stated)	-13.1	-9.5	-6.1
Cc1ccsc1CNC(=O)Nc1ccc(C(F)(F)F)cc1	16.2	43.2*	26.7
CCOC(=O)C1=C(COc2ccccc2Cl)NC(=O)NC1CC (configuration not stated)	-18.8	6.7	-27.8
Cc1nc(-c2cc(CC3CCN(S(C)(=O)=O)C3)ncn2)sc1C (configuration not stated)	11.4	12.4	24.8
Nc1ncnc(Nc2cc([N+](=O)[O-])ccc2F)c1[N+](=O)[O-]	4.3	2.5	2.4
Cc1nn(C)cc1S(=O)(=O)Nc1ccn(Cc2ccc(Cl)cc2)n1	-5.6	-0.1	-6.6
Cc1ccc(-c2nc(Cn3cnc4sc(C)c(C)c4c3=O)cs2)cc1	-61.5	nt	-201.7
O=C1CC(c2ccco2)Cc2nc(N3CCc4ccccc4C3)ncc21 (configuration not stated)	nt	44.3*	nt
O=C1OC2CC1N(C(=O)/C=C/c1ccc3c(c1)OCO3)C2 (configuration not stated)	9.2	3.0	20.8
CCc1nccn1-c1cncc(C2CCCN2C(=O)c2scnc2C)n1 (configuration not stated)	0.1	1.1	9.5
CCN(CC)C(=O)Cn1cc(C(=O)C(=O)N2CCCCC2C)c2ccccc21 (configuration not stated)	-4.1	-19.7	4.4
SMILES	USP28 block	USP17 inh	USP30 block
CCC1(CC)Oc2ccc(C(=O)CCN(C)C)cc2O1	14.0	7.1	34.7*
Cc1nc(-c2noc3ccc(C(=O)Nc4cccnc4)cc23)cs1	-0.5	-20.5	72.5*
COc1cccc(C(=O)N2CCN(c3ncnc4c3nnn4Cc3ccccc3)CC2)c1	32.7*	18.6	35.3*
CCn1cc(C(=O)Nc2cccc(F)c2)c(S(=O)(=O)N2CCCCCC2)n1	-12.3	-57.6	-33.4
COc1cccc(NC(=O)N2CCN(C3=CC4=NC(C)CN4C=N3)CC2)c1 (configuration not stated)	19.9	-6.0	0.2
COc1ccccc1CNC(=O)c1ccc(-c2csc(C)n2)cc1	27.4	-1.1	1.2
COc1ccc(-n2c(=O)c3ccccc3n(CC(=O)NCCC3=CCCCC3)c2=O)c(OC)c1	-17.0	-11.4	-25.1
c1coc(-c2nnc([C@H]3CCN(Cc4cnc5ccccc5c4)C3)o2)c1	4.4	23.0	11.9
O=C(CN(c1ccc(F)cc1)S(=O)(=O)c1ccccc1)N1CCC(Cc2ccccc2)CC1	10.9	3.5	23.8
Cn1nnc2cc(-c3noc(CNC(=O)Cc4ccccc4)n3)ccc21	2.8	15.6	-37.6
O=C1CC(c2ccc(F)cc2)Cc2nc(N3CCc4ccccc4C3)ncc21 (configuration not stated)	1.6	11.3	14.7
COc1cccc(-n2nnc(C(=O)Nc3ccc(Cl)cc3)c2C)c1	-0.1	12.0	14.4
O=C(Nc1cccnc1)C1c2ccccc2C(=O)N(c2ccccc2)C12CCCCC2 (configuration not stated)	-6.6	12.4	16.5
